In article PMC7862700, “An all-to-all approach to the identification of sequence-specific readers for epigenetic DNA modifications on cytosine”:

How the values were obtained:
Test in all cases: DAPPL (digital affinity profiling via proximity ligation, sequencing); 10 mM Tris-HCl pH 7.5, 50 mM NaCl, 1 mM DTT, 4% glycerol, room temperature, 30 min; GST-TFs on glutathione beads, 16-mer random dsDNA library, 0.1% formaldehyde crosslink after washing; high values mean tight binding
Settings in all cases: protein: recombinant; tags: N-terminal GST; dsDNA, one strand shown
FLI1 = biological target: T1, FLI1 (Homo sapiens, UniProt Q01543 1-452)
T1 sequence: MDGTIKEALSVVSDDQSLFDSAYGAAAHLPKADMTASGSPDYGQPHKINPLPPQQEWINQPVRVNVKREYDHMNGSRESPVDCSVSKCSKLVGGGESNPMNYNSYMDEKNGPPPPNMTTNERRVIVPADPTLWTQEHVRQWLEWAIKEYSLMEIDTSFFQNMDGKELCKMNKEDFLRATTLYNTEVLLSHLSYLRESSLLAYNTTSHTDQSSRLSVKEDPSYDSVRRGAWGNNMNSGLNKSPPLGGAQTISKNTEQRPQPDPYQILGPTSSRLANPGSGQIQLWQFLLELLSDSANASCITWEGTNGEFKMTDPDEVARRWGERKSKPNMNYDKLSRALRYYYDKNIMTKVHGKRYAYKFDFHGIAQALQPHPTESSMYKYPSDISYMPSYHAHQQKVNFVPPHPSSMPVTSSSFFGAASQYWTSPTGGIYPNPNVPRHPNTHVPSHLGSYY
Outline: (§1)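 After expression in yeast as GST fusions, human transcription factors were bound to glutathione beads, DNA-barcoded and mixed with a tag-only sample. The pools were incubated with 200 nmole of a 16-mer random double-stranded DNA library in Tris/NaCl/DTT/glycerol buffer (30 min, room temperature), washed and crosslinked with 0.1% formaldehyde. Proximity ligation with BsaI/T4 ligase ran for 1 h at 37 °C, before PCR amplification and sequencing on an Illumina NextSeq500. Binding signal is a hexamer's read frequency for a factor divided by its frequency for the tag-only sample.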

ELK1 = biological target: T2, ELK1 (Homo sapiens, UniProt P19419 1-428)
T2 sequence: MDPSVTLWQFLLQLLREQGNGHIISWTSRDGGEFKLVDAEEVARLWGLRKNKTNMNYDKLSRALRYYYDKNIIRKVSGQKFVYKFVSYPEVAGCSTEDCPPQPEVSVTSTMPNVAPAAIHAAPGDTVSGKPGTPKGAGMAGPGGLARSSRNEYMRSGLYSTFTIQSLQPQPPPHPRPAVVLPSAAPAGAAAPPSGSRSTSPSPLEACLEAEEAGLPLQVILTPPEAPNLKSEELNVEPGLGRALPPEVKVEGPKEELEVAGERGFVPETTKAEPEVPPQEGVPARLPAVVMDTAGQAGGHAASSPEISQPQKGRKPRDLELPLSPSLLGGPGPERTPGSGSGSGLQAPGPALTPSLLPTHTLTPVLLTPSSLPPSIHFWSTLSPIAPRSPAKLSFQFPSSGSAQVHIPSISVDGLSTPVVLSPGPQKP
Outline: as §1

GABPA = biological target: T3, GABPA (Homo sapiens, UniProt Q06546 1-454)
T3 sequence: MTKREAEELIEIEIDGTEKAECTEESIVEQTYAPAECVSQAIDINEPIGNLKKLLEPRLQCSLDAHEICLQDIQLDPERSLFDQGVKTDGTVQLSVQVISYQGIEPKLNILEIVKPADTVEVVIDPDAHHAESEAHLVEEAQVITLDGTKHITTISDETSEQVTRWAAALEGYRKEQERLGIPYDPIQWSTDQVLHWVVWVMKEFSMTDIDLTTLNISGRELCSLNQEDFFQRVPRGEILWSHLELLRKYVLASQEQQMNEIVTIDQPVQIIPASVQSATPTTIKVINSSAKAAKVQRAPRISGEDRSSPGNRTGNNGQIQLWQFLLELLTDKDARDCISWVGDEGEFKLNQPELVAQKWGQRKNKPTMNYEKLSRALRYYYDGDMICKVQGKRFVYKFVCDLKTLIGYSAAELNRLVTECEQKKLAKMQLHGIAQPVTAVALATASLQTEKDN
Outline: as §1

ERG = biological target: T4, ERG (Homo sapiens, UniProt P11308 1-479)
T4 sequence: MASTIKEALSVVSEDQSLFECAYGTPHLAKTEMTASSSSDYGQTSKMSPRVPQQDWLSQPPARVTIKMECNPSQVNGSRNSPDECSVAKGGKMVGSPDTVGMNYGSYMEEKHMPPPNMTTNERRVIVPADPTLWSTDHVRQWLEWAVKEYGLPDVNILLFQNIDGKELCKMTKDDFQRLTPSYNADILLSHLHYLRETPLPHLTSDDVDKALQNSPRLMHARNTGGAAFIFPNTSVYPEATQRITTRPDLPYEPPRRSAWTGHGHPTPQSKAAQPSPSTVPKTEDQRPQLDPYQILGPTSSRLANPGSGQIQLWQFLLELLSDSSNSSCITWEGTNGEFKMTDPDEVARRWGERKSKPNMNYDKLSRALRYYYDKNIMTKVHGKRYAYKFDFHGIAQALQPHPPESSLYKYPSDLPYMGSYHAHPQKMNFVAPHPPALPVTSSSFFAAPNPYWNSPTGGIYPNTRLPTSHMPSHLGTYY
Outline: as §1

ELF1 = ELF1 (Homo sapiens, UniProt P32519 1-619)
ELF1, sequence (P32519 whole entry): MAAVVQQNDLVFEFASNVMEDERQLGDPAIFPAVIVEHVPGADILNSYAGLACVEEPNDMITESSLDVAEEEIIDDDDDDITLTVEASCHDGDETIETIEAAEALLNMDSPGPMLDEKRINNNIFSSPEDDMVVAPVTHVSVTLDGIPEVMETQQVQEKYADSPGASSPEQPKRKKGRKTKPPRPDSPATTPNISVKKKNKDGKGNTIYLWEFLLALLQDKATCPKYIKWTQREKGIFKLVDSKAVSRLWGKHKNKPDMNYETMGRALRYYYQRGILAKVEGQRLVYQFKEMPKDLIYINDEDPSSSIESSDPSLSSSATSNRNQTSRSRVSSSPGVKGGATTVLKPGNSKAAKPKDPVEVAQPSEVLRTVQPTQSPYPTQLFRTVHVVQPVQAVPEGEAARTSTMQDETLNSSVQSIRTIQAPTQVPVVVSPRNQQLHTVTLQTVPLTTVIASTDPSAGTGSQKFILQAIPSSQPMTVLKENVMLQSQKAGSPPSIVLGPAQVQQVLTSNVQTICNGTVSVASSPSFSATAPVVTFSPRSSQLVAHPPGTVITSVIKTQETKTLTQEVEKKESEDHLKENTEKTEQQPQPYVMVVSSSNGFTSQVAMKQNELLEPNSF
Outline: as §1

EHF = biological target: T5, EHF (Homo sapiens, UniProt Q9NZC4 1-300)
T5 sequence: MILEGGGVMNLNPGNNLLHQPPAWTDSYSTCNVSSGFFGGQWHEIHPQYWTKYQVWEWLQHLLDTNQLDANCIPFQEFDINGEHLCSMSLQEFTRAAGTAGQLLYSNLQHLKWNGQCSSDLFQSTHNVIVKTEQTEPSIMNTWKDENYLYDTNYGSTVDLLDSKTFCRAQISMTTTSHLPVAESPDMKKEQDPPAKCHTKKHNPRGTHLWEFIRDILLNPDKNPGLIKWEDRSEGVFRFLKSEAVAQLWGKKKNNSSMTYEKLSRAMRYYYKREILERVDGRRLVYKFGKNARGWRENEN
Outline: as §1

SPI1 = SPI1 (Homo sapiens, UniProt P17947 1-270)
Outline: as §1

SPIB = SPIB (Homo sapiens, UniProt Q01892 1-262)
SPIB, sequence (Q01892 whole entry): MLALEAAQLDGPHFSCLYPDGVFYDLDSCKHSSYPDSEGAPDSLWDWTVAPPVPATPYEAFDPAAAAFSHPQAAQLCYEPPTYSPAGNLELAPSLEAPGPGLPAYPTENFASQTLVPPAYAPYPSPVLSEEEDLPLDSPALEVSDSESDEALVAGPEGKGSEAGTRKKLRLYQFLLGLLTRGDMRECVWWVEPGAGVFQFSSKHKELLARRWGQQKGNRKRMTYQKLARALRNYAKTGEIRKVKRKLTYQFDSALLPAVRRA
Outline: as §1

ELK3 = biological target: T6, ELK3 (Homo sapiens, UniProt P41970 1-407)
T6 sequence: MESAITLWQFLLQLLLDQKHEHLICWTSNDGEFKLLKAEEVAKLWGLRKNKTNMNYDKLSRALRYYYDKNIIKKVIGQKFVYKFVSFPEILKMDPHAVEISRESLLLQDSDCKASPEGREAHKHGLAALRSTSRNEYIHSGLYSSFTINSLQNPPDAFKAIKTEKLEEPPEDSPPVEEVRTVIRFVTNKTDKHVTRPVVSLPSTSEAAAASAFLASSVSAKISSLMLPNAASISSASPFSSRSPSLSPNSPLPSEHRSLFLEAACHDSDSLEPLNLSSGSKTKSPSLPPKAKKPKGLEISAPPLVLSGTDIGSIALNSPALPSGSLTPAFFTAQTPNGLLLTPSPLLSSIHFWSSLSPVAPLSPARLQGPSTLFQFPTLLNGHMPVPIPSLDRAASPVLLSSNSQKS
Outline: as §1

Sequence	binding signal (FLI1)	binding signal (ELK1)	binding signal (GABPA)	binding signal (ERG)	binding signal (ELF1)	binding signal (EHF)	binding signal (SPI1)	binding signal (SPIB)	binding signal (ELK3)
CATCTT	1.18 fold enrichment (6-mer frequency, TF over GST control)	1.27 fold enrichment (6-mer frequency, TF over GST control)	1.17 fold enrichment (6-mer frequency, TF over GST control)	1.27 fold enrichment (6-mer frequency, TF over GST control)	1.25 fold enrichment (6-mer frequency, TF over GST control)	1.2 fold enrichment (6-mer frequency, TF over GST control)	1.21 fold enrichment (6-mer frequency, TF over GST control)	1.21 fold enrichment (6-mer frequency, TF over GST control)	1.29 fold enrichment (6-mer frequency, TF over GST control)
GCTATT	1.33 fold enrichment (6-mer frequency, TF over GST control)	1.34 fold enrichment (6-mer frequency, TF over GST control)	1.36 fold enrichment (6-mer frequency, TF over GST control)	1.3 fold enrichment (6-mer frequency, TF over GST control)	1.26 fold enrichment (6-mer frequency, TF over GST control)	1.39 fold enrichment (6-mer frequency, TF over GST control)	1.3 fold enrichment (6-mer frequency, TF over GST control)	1.28 fold enrichment (6-mer frequency, TF over GST control)	1.39 fold enrichment (6-mer frequency, TF over GST control)
CTTATA	1.3 fold enrichment (6-mer frequency, TF over GST control)	1.33 fold enrichment (6-mer frequency, TF over GST control)	1.41 fold enrichment (6-mer frequency, TF over GST control)	1.28 fold enrichment (6-mer frequency, TF over GST control)	1.33 fold enrichment (6-mer frequency, TF over GST control)	1.4 fold enrichment (6-mer frequency, TF over GST control)	1.43 fold enrichment (6-mer frequency, TF over GST control)	1.39 fold enrichment (6-mer frequency, TF over GST control)	1.29 fold enrichment (6-mer frequency, TF over GST control)
CGTTCT	1.37 fold enrichment (6-mer frequency, TF over GST control)	1.41 fold enrichment (6-mer frequency, TF over GST control)	1.44 fold enrichment (6-mer frequency, TF over GST control)	1.55 fold enrichment (6-mer frequency, TF over GST control)	1.5 fold enrichment (6-mer frequency, TF over GST control)	1.3 fold enrichment (6-mer frequency, TF over GST control)	1.39 fold enrichment (6-mer frequency, TF over GST control)	1.43 fold enrichment (6-mer frequency, TF over GST control)	1.52 fold enrichment (6-mer frequency, TF over GST control)
TTCGTC	1.36 fold enrichment (6-mer frequency, TF over GST control)	1.33 fold enrichment (6-mer frequency, TF over GST control)	1.33 fold enrichment (6-mer frequency, TF over GST control)	1.23 fold enrichment (6-mer frequency, TF over GST control)	1.32 fold enrichment (6-mer frequency, TF over GST control)	1.27 fold enrichment (6-mer frequency, TF over GST control)	1.29 fold enrichment (6-mer frequency, TF over GST control)	1.27 fold enrichment (6-mer frequency, TF over GST control)	1.22 fold enrichment (6-mer frequency, TF over GST control)
TCATCT	1.23 fold enrichment (6-mer frequency, TF over GST control)	1.28 fold enrichment (6-mer frequency, TF over GST control)	1.27 fold enrichment (6-mer frequency, TF over GST control)	1.15 fold enrichment (6-mer frequency, TF over GST control)	1.3 fold enrichment (6-mer frequency, TF over GST control)	1.13 fold enrichment (6-mer frequency, TF over GST control)	1.18 fold enrichment (6-mer frequency, TF over GST control)	1.28 fold enrichment (6-mer frequency, TF over GST control)	1.16 fold enrichment (6-mer frequency, TF over GST control)
ACTAAA	1.26 fold enrichment (6-mer frequency, TF over GST control)	1.22 fold enrichment (6-mer frequency, TF over GST control)	1.34 fold enrichment (6-mer frequency, TF over GST control)	1.3 fold enrichment (6-mer frequency, TF over GST control)	1.32 fold enrichment (6-mer frequency, TF over GST control)	1.21 fold enrichment (6-mer frequency, TF over GST control)	1.32 fold enrichment (6-mer frequency, TF over GST control)	1.28 fold enrichment (6-mer frequency, TF over GST control)	1.34 fold enrichment (6-mer frequency, TF over GST control)
ATGCCT	1.38 fold enrichment (6-mer frequency, TF over GST control)	1.4 fold enrichment (6-mer frequency, TF over GST control)	1.52 fold enrichment (6-mer frequency, TF over GST control)	1.48 fold enrichment (6-mer frequency, TF over GST control)	1.35 fold enrichment (6-mer frequency, TF over GST control)	1.42 fold enrichment (6-mer frequency, TF over GST control)	1.32 fold enrichment (6-mer frequency, TF over GST control)	1.45 fold enrichment (6-mer frequency, TF over GST control)	1.22 fold enrichment (6-mer frequency, TF over GST control)
